POLK inh = DNA polymerase kappa (human) inhibition | Q9UBT6 | purified Pol kappa, fluorescent DNA synthesis assay, 10 min | Potency, µM (highest dose often 107 µM), for inactives: at the top dose activity, negative = inhibition, usual class: inhibitors | 0.53% of 400,000 active; note: % is set by controls: 0 for no effect and ±100 for the full control effect
Target sequence (Q9UBT6 whole entry, looked up): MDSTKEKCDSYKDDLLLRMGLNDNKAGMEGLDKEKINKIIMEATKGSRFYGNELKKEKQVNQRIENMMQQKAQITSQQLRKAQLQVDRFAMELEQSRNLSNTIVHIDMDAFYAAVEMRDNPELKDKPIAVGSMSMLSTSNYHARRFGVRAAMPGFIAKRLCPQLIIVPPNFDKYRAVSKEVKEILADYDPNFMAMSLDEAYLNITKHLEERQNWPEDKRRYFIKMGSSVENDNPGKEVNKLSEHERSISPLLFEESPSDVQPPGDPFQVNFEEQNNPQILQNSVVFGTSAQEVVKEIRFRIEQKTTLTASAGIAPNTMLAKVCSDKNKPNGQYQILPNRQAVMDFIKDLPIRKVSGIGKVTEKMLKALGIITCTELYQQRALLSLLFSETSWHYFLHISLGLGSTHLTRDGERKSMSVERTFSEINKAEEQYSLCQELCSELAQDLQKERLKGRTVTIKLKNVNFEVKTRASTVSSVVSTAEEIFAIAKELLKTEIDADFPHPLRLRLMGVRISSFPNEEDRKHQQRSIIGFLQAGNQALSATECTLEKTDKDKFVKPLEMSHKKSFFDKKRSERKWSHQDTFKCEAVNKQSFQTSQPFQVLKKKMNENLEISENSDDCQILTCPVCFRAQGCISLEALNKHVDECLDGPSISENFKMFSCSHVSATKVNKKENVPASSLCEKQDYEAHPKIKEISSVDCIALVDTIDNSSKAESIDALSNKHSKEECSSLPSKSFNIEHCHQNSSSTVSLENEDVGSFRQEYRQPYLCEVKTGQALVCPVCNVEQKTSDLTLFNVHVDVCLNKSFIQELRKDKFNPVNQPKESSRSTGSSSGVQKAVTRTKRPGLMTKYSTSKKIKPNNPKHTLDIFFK
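10 nM Pol kappa preincubated 15 min at room temperature with compounds, then reaction started with substrate at 50 nM final. Fluorescence read kinetically at 0 and 10 min; buffer-only wells served as negative control.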
POLI inh = inhibitors of human DNA polymerase iota; Q9UNA4; Pol iota fluorescent replication assay, 10 min; Potency, µM (titrated, usually from 115 µM), for inactives: top-dose activity, negative = inhibition, actives largely listed as inhibitors; 1% of 390,000 active
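Pol iota at 10 nM preincubated 15 min with compounds at room temperature; reaction started with fluorescent substrate, 50 nM final. Fluorescence read kinetically at 0 and 10 min; buffer-only wells as negative control.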
Pol beta inh = DNA polymerase beta (human) inhibition | AID 485314 | 1.3% of 340,000 active | Pol beta primer extension/strand displacement, fluorescence kinetic | Potency, µM (doses to about 114 µM), for the others: at the highest dose activity change, negative = inhibition, hits mostly inhibitors; note: % is set by controls: 0 for no effect and ±100 for the full control effect
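Values derive from four-parameter Hill fits of normalized kinetic data: reads at 0 and 10 min following addition of 50 nM substrate to 10 nM Pol beta preincubated 15 min with compound.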
TDP1 block = blocks human tyrosyl-DNA phosphodiesterase 1. 0.28% of 350,000 active. Potency, µM (highest dose often 130 µM), without a hit: at the highest dose activity change, negative = inhibition, most hits filed as inhibitors. Q9NUW8. recombinant TDP1, AlphaScreen DNA substrate cleavage. AID 485290; note: % is set by controls: 0 for no effect and ±100 for the full control effect; nearly all actives have a fitted effect of over 40% in size
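AlphaScreen read-out: signal falls as enzyme removes the 3' tyrosine-FITC from a 5'-biotinylated DNA oligo (15 nM, 5 min, RT). Enzyme was E. coli-made recombinant Tdp1 at 1 nM, exposed to compound for 15 min beforehand; beads 10 ug/ml, 10 min.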
Pol eta inh = inhibitors of human DNA polymerase eta; Potency, µM (doses to about 114 µM), without a hit: at the top dose activity change, negative = inhibition, actives largely listed as inhibitors; 1.2% of 390,000 active; recombinant Pol eta, fluorescent DNA replication assay; AID 588591; note: % is set by controls: 0 for no effect and ±100 for the full control effect
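Pol eta (10 nM) was preincubated with compounds for 15 min at room temperature, after which fluorescent replication substrate (50 nM final) was added to start the reaction. Fluorescence was read kinetically at 0 and 10 min.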
FEN1 inh = blocks human flap endonuclease 1 | Recombinant FEN1 flap cleavage, fluorescence, 15 min | Potency, µM (series often up to 114 µM), without a hit: at the highest dose activity change, negative = inhibition, most hits filed as inhibitors | 0.35% of 390,000 active | AID 588795; note: % is set by controls: 0 for no effect and ±100 for the full control effect; nearly all actives have a fitted effect of over 65% in size
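FEN1 at 10 nM preincubated with compounds 15 min at room temperature, then flap DNA substrate added at 50 nM final. Signal read at 0 and 15 min; concentration-response fitted with four-parameter Hill equation.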
* hit, by the source's call; [ ] = remark or other dose. Sampled rows, rich in hits. Any-hit rate of the full collection: about 2.4%. Calls come from the whole dose curve; as a rule, active = well fitted curve in the direction sought with a large enough effect; inconclusive = small, poorly fitted or top-dose-only effect, or another doubt; inactive = no such curve, though single readings can be large; an effect the other way counts as inactive or inconclusive. Potency is the fitted concentration of half-maximal effect.

How did O=c1c2cc(F)ccc2sn1-c1ccccc1 do in these assays?
POLK inh: -5.9%; POLI inh: -12.9%; TDP1 block: 0.8%; Pol eta inh: -5.3%; FEN1 inh: 79.4µM*

Results for N#Cc1ccsc1NC(=O)CSc1nncs1 ?
POLK inh: -26.6%; POLI inh: inconclusive; TDP1 block: 0.0%; Pol eta inh: 39.8µM*; FEN1 inh: -5.0%

What do the screens show for `Cc1ccc(/C=C/C(=O)OCC(=O)NC(=O)NCc2ccco2)cc1`?
POLK inh: -44.6%; POLI inh: inconclusive; TDP1 block: -12.0%; Pol eta inh: 50.1µM*; FEN1 inh: 14.9%

What do the screens show for `Brc1cccc[n+]1CCC[n+]1ccccc1Br`?
POLK inh: -19.0%; POLI inh: inconclusive; FEN1 inh: 79.4µM*

What do the screens show for `COc1ccc(Nc2nc(N3CCCCC3)c3ccccc3n2)cc1`?
POLK inh: -17.1%; POLI inh: 10.8%; Pol beta inh: 12.0%; TDP1 block: 6.2%; Pol eta inh: -13.3%; FEN1 inh: -10.0%

What do the screens show for `COc1ccc(CCNC(=O)c2cnn3c2NC(=C2CC2)C=C3C(F)F)cc1OC`?
POLK inh: 4.7%; POLI inh: 11.9%; FEN1 inh: -19.9%

Results for CCN1CCN(C(=O)c2cc(-c3ccco3)nc3ccccc23)CC1 ?
POLK inh: inconclusive; POLI inh: 39.8µM*; TDP1 block: -16.3%; Pol eta inh: 35.5µM*; FEN1 inh: 9.2%

How did O=C(Cc1ccc(OCc2ccccn2)cc1)NO do in these assays?
POLK inh: -21.0%; POLI inh: 55.3%; FEN1 inh: -14.4%

How did COc1cc2ccccc2cc1C(=O)OCC(=O)Nc1ccc(Br)cc1 do in these assays?
POLK inh: 89.1µM*; FEN1 inh: inconclusive

How did COc1cc([C@H]2OC[C@H]3[C@@H]2CO[C@H]3c2ccc(O)c(OC)c2)ccc1O do in these assays?
POLK inh: -4.7%; POLI inh: 30.0%; TDP1 block: 2.7%; Pol eta inh: -14.9%; FEN1 inh: -18.2%

How did COC(=O)c1ccc(NC(=O)CSc2ccccc2)cc1 do in these assays?
POLK inh: -9.6%; POLI inh: -1.7%; Pol beta inh: 18.1%; TDP1 block: 4.5%; Pol eta inh: -16.2%; FEN1 inh: -9.5%

What do the screens show for `O=C(N/N=C/c1ccccc1Cl)c1nc2ccc([N+](=O)[O-])cc2c(=O)[nH]1`?
POLK inh: -0.1%; POLI inh: 10µM*; Pol beta inh: 9.7%; TDP1 block: 2.5%; Pol eta inh: -8.7%; FEN1 inh: 2.8%

Results for O=C(O)COc1ccc(/C=C2\SC(=Nc3ccccc3)N(c3ccccc3)C2=O)cc1 ?
POLK inh: 4.2%; POLI inh: 11.4%; Pol beta inh: -1.2%; TDP1 block: 2.6%; Pol eta inh: -6.9%; FEN1 inh: -14.9%

Results for Cc1[nH]c2ccccc2c1/C=N/NC(=O)c1cccc(Br)c1 ?
POLK inh: -8.3%; POLI inh: 41.7%; Pol beta inh: inconclusive; Pol eta inh: inconclusive; FEN1 inh: -9.1%

What do the screens show for `O=C(COCc1cc(-c2ccc3c(c2)OCO3)on1)N1CCN(c2ccc(F)cc2)CC1`?
POLK inh: -0.7%; POLI inh: 79.4µM*; Pol beta inh: 13.0%; TDP1 block: 2.1%; Pol eta inh: -3.5%; FEN1 inh: 3.9%

Results for CCCCC1=CC2=CC(=O)C(C)(OC(=O)c3cnc4ccccc4n3)C(=O)C2=CO1 (stereo not given) ?
Pol beta inh: 50.1µM*; TDP1 block: 3.7%

How did COC1CC(O[C@H]2/C(C)=C/CC3CC(C[C@]4(CCC(C)C(C5CCCCC5)O4)O3)OC(=O)[C@H]3C=C(C)/C(=N/O)C4OC/C(=C\C=C\[C@@H]2C)[C@@]43O)OC(C)C1O (stereo not given in full) do in these assays?
POLK inh: -7.3%[60.1 µM]; TDP1 block: 13.0%[56.1 µM]

Results for O=S(=O)(c1cccnc1)N1CCN(c2nc(-c3cccs3)nc3ccccc23)CC1 ?
POLK inh: -9.1%; POLI inh: inconclusive; FEN1 inh: 0.0%

Results for CCc1ccc(NC(=O)CS(=O)CC(=O)Nc2ccc(-n3cnnn3)c(C)c2)cc1 (stereo not given) ?
POLK inh: -13.1%; POLI inh: 13.9%; Pol beta inh: 25.1µM*; TDP1 block: 56.2µM*; Pol eta inh: -2.3%; FEN1 inh: -22.9%

Results for COc1ccccc1-c1nc(N(C)C)c2ccccc2n1 ?
POLK inh: -2.2%[60.1 µM]

What do the screens show for `NS(=O)(=O)c1ccc(NC(=O)COc2cccc3ccccc23)cc1`?
POLK inh: -5.6%; POLI inh: 89.1µM*; Pol beta inh: -19.5%; TDP1 block: 1.6%; Pol eta inh: 79.4µM*; FEN1 inh: -2.3%

What do the screens show for `CC(NC(=O)COc1ccc([N+](=O)[O-])cc1)c1ccccc1` (stereo not given)?
POLK inh: 1.7%[60.1 µM]; POLI inh: 4.8%; Pol beta inh: -1.6%; TDP1 block: 6.2%; Pol eta inh: 2.5%; FEN1 inh: 14.3%

How did COc1ccccc1OC(=O)CCc1nc2ccccc2s1 do in these assays?
POLK inh: inconclusive; POLI inh: 15.8µM*; Pol beta inh: inconclusive; TDP1 block: 2.9%; Pol eta inh: inconclusive; FEN1 inh: 12.3%

What do the screens show for `Oc1ccccc1C=Nc1cccc2ccccc12`?
POLK inh: -8.7%; POLI inh: 62.1%; Pol beta inh: -1.4%; TDP1 block: 3.2%; Pol eta inh: -19.4%; FEN1 inh: 21.0%

Results for Fc1ccc(C2=NC(c3cccc(C(F)(F)F)c3)=Nc3ccccc3N2)cc1 ?
POLK inh: 0.1%; POLI inh: 16.4%; Pol beta inh: 22.3%; TDP1 block: 4.7%; FEN1 inh: -7.1%

Results for CSc1ccc2nnc(-c3ccc(C)cc3)n2n1 ?
POLK inh: -10.8%; POLI inh: 3.9%; TDP1 block: 0.2%; FEN1 inh: -13.2%

How did O=C1CC(c2ccco2)CC(O)=C1C=Nc1ccccc1-c1ccccc1 (stereo not given) do in these assays?
POLK inh: -3.2%; POLI inh: inconclusive; Pol beta inh: -4.5%; TDP1 block: 2.6%; Pol eta inh: -4.1%; FEN1 inh: -11.0%

What do the screens show for `NC(=O)c1cc([N+](=O)[O-])ccc1NCCc1ccccc1`?
POLK inh: -4.7%; POLI inh: 28.1%; Pol beta inh: 14.6%; Pol eta inh: -7.2%; FEN1 inh: 11.2%

Results for Cc1cccc(N2CC(C(=O)Nc3nnc(SCc4ccccn4)s3)CC2=O)c1 (stereo not given) ?
POLK inh: inconclusive; POLI inh: inconclusive; Pol beta inh: inconclusive; TDP1 block: 2.7%; Pol eta inh: 39.8µM*; FEN1 inh: 6.8%
